Test results from PubChem BioAssay AID488965 (Broad Institute, 2010).
Screen size: about 340,000 compounds; about 210 (0.062%) were called active. What follows is part of a selection rich in actives, with near analogues and random picks from the rest. A number with no mark means an inactive call. No stated cut-off is given here; in the data, active means inhibition above about 30% (passing the limit was not always enough); inconclusive means no clear call, values can overlap the other calls.

The compounds below were run on PvdQ acylase [Pseudomonas aeruginosa LESB58] (assay: P. aeruginosa PvdQ acylase inhibitors, primary screen, biochemical, fluorescence, plate reader and imaging, single point (AID 488965;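 further: 0% = vehicle neutral wells and 100% = reference inhibitor wells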)). Settings: purified PvdQ acylase, at 10 µM, active compounds read high.
In the case of `COC(=O)Cc1csc(/N=C/c2c(O)n(-c3cccc(C(F)(F)F)c3)c(=O)c3ccccc23)n1`, the inhibition is reported as -13%. For `COc1ccc(N(CC(=O)NCC2CCCO2)C(=O)CCC(=O)Nc2nccs2)c(OC)c1` (configuration not stated), the inhibition was 0.881%. `CCOc1cc(/C=C2\SC(N3CCCC(C)C3)=NC2=O)ccc1O` (configuration not stated) gave an inhibition of -6.66%. For `CC1(C)Cc2cccc(OCC(=O)N3CCN(c4ccc([N+](=O)[O-])cc4)CC3)c2O1`, the inhibition was 3.43%. `CC1CCCCC1NCC(=O)Nc1ccccc1C(=O)Nc1ccccc1` (configuration not stated) gave an inhibition of -4.86%. With `NS(=O)(=O)c1ccc(CCNC(=O)CN2C(=O)c3ccccc3S2(=O)=O)cc1` the inhibition was 0.254%. In the case of `Cc1nn(CCOc2ccc(Br)cc2)c(C)c1[N+](=O)[O-]`, the inhibition is reported as -14%. For `CCCCNC(=O)N1CCN(S(C)(=O)=O)CC1`, the inhibition was -13.6%. `O=C(NCc1cccnc1)c1cnc2ccccc2n1` was tested, and the inhibition was -7.28%. `O=S(=O)(O)c1cc2onnc2c2ccccc12` was tested, and the inhibition was -19.4%. With `CCCC(=O)N1CCN(c2nnc(-c3ccc(C)cc3)c3ccccc23)CC1` the inhibition was -23.6%. In the case of `Cc1ccc(N2CC(C(=O)Nc3cc(Cl)ccc3-n3cncn3)CC2=O)cc1` (configuration not stated), the inhibition is reported as -12.4%. For `CCC(C)(C)NC(=O)c1cc([N+](=O)[O-])ccc1N1CCCCC1`, the inhibition was 38.9% (active). In the case of `COc1ccc(Cn2cc(CN3CCS(=O)(=O)N(Cc4ccc(-c5cccc(Cl)c5)cc4)C(C)C3=O)nn2)cc1` (configuration not stated), the inhibition is reported as 6.04%. Work on `CCc1ccc(CNC(=O)C2CCN(c3nnc(C)c4c(C)n(-c5ccc(C)cc5)nc34)CC2)cc1` yielded an inhibition of -8.9%. In the case of `COc1cccc(C2=CC(=O)C[C@H](c3ccc(F)cc3)C2)c1OC`, the inhibition is reported as -13.7%. With `COCCCNC(=O)/C(C#N)=C/c1c(N2CCCCCC2)nc2ccccn2c1=O` the inhibition was -15.4%. `COc1ccc(S(=O)(=O)N(C)C[C@H]2Oc3ccc(NS(=O)(=O)c4cccs4)cc3CC(=O)N([C@H](C)CO)C[C@H]2C)cc1` was tested, and the inhibition was 3.49%. In the case of `COC(=O)C[n+]1cccc2ccccc21`, the inhibition is reported as -19.7%. `COc1ccc(CNS(=O)(=O)c2ccc(NC(=O)N3CCCCC3)cc2)cc1` gave an inhibition of 1.88%. `O=C(N/N=C/c1cccc(OC(=O)c2ccc([N+](=O)[O-])cc2)c1)c1cccnc1` showed an inhibition of -8.47%. `CC1Cc2ccccc2N1S(=O)(=O)c1ccc(Cl)nc1` (configuration not stated) showed an inhibition of 24.3%. For `O=C(Nc1c2c(nn1-c1ccc(F)cc1)CS(=O)C2)C12CC3CC(CC(C3)C1)C2` (configuration not stated), the inhibition was -15.9%. `CC(Sc1nnc(Cc2ccc([N+](=O)[O-])cc2)o1)C(N)=O` (configuration not stated) was tested, and the inhibition was 5.89%. Work on `CCc1ccccc1S(=O)(=O)Cc1ccc(C(=O)NCCc2ccccc2)o1` yielded an inhibition of -14.5%. `Cn1nccc1C(=O)N1CCCC(C(=O)c2ccc(Oc3ccccc3)cc2)C1` (configuration not stated) was tested, and the inhibition was -15.6%. In the case of `OC(CNCC1CCCO1)Cn1c2ccc(Br)cc2c2cc(Br)ccc21` (configuration not stated), the inhibition is reported as -10.5%. For `CCOc1cc(C(=O)N(Cc2ccccc2)c2ccc(C)cc2)ccc1OCC(=O)N1CCOCC1`, the inhibition was -12.7%. With `CSC1=N/C(=C\C=C\c2cccs2)C(=O)S1` the inhibition was 93.4% (active). In the case of `CC[C@]12c3[nH]c4ccc(Cl)cc4c3CCN1C(=O)[C@@H](CC(=O)NCCCOC)C[C@@H]2C(=O)N1CCN(C(=O)c2ccco2)CC1`, the inhibition is reported as -13.8%. For `COc1ccc(NC(=O)C2CCC(CNC(=O)[C@@H]3Cc4ccccc4CN3)CC2)cc1` (some centres not stated), the inhibition was -2.14%. In the case of `Cc1c(C(=O)NC(=S)NCc2cccnc2)oc2ccccc12`, the inhibition is reported as -8.97%. `NS(=O)(=O)c1ccc(NC(=S)N2CCCC2)cc1` was tested, and the inhibition was 9.11%. For `CCCCCC1CC(COc2ccccc2)OC1=O` (configuration not stated), the inhibition was 44.8% (active). For `CCOC(=O)C(NC(=O)CC(C)C)(Nc1sc2c(c1C(N)=O)CCCC2)C(F)(F)F` (configuration not stated), the inhibition was -4.91%. `O=C(CCCOc1ccccc1)NCc1ccco1` was tested, and the inhibition was -2.34%. With `O=C(NCc1cccc(Cl)c1)C1CCC(=O)N(C2CC2)C1` (configuration not stated) the inhibition was 0.749%. Work on `CC(=O)Nc1ccc(C(=O)OCC(=O)Nc2ccc([N+](=O)[O-])cc2C(F)(F)F)cc1` yielded an inhibition of -15.1%. Compound `CC1CCN(c2ccc([N+](=O)[O-])cc2C(N)=O)CC1` has an inhibition of -4.82%. Compound `COc1ccc(N(C)C(=O)C2CCN(S(=O)(=O)c3cccc4nsnc34)CC2)cc1` has an inhibition of -10.1%. Work on `Cc1ccc(N(C(=O)Cc2cccs2)C2C=CS(=O)(=O)C2)cc1Cl` (configuration not stated) yielded an inhibition of -5.8%. With `CC(CNC(=O)Cn1cnc2c(OCc3ccccc3)ncnc21)c1ccccc1` (configuration not stated) the inhibition was -13.2%. In the case of `CN(C)c1ccc(/C=C/C(=O)c2ccc(C(C)(C)C)cc2)cc1[N+](=O)[O-]`, the inhibition is reported as 7.14%. Compound `Cc1ccc(S(=O)(=O)NCCSC(C)(C)C)cc1` has an inhibition of 6.35%. `CCCCCN(C(=O)NC(=O)Nc1ccccc1OC)S(C)(=O)=O` showed an inhibition of -5.97%. For `O=C(Nn1cnc2ccccc2c1=O)c1ccc([N+](=O)[O-])cc1Cl`, the inhibition was -2.92%. `Cc1ccc(-c2csc(N3CCN(c4cc5c(cc4Cl)nc(-c4ccncc4)n5CCOCCO)CC3)n2)cc1` showed an inhibition of 2.95%. With `CCc1ccc(NC(=O)CN2CCC(C(=O)c3ccc(OC)cc3)CC2)cc1` the inhibition was -11.8%. Compound `O=c1cc(Cl)c2ccccc2n1-c1ccccc1` has an inhibition of -10.1%. `Cc1ccccc1N1CC(C(=O)Nc2ccc(S(=O)(=O)N3CCCC3)cc2)CC1=O` (configuration not stated) showed an inhibition of -17.2%. `CO/N=C/c1cn(-c2ccc(Cl)cc2)nn1` was tested, and the inhibition was 49% (active). Compound `COc1ccc(S(=O)(=O)N2C[C@H]3CON(C)[C@H]3C[C@H]2c2cccc(Br)c2)cc1` has an inhibition of 4.46%. `O=C1CC(C(=O)O)NC(=S)N1` (configuration not stated) was tested, and the inhibition was -11%. With `C/C(Cc1ccccc1)=N\NC(=O)CNC(=O)c1cccc(Br)c1` the inhibition was 2.03%. In the case of `N#Cc1cc([N+](=O)[O-])ccc1Oc1cccc(/C=N/NC(=O)c2ccc(Cl)cc2)c1`, the inhibition is reported as 65.3% (active). `Cc1cc(NC(=O)Nc2ccccc2[N+](=O)[O-])no1` was tested, and the inhibition was 62.7% (active). Compound `Cn1cc(-c2ccccc2)cc(C#N)c1=O` has an inhibition of -0.186%. `O=C(c1ccc(-c2ccccc2)cc1)C1CCCN(C(=O)c2cncs2)C1` (configuration not stated) was tested, and the inhibition was 46.5% (active). For `COc1cc([C@H](Cc2ccccc2)NC(C)=O)oc(=O)c1`, the inhibition was -11.2%. With `CCSc1nc2sc3c(c2c(=O)n1-c1ccc(C)cc1)CCN(C)C3` the inhibition was -19.4%. Compound `Cc1ccc(NC(=O)CC2C(=O)N(Cc3ccccc3)C(=S)N2NC(=O)c2cccc(F)c2)c(C)c1` (configuration not stated) has an inhibition of 5.2%. Compound `CCn1c(SCC(=O)Nc2ccc(OC)c(OC)c2)nnc1-c1c[nH]c2ccccc12` has an inhibition of -5.34%. In the case of `CN1CCN(CC(O)COCc2ccc3c(c2)OCO3)CC1` (configuration not stated), the inhibition is reported as 13.9%. Work on `CCOc1ccc(/C(O)=C2/C(=O)C(=O)N(Cc3cccnc3)C2c2ccc(N(C)C)cc2)c(C)c1` (configuration not stated) yielded an inhibition of -1.75%. `CC1=C(C(=O)Nc2cc(C)ccn2)C(c2cnn(C)c2)C2=C(CC(c3ccccc3)CC2=O)N1` (configuration not stated) showed an inhibition of -10.4%. `Cc1ccc(S(=O)(=O)N[C@@H](Cc2ccccc2)C(=O)N2CCC(C(=O)N[C@H](C(=O)O)C(C)O)CC2)cc1` (some centres not stated) showed an inhibition of -16.1%. With `C=CCc1cccc2cc(C(=O)OCC)c(=O)oc12` the inhibition was 13.8%. `COc1cccc(NC(=O)c2ccccc2N(Cc2ccccc2)S(C)(=O)=O)c1` showed an inhibition of -17.2%. With `Cc1c(NC(=S)NC(=O)CCc2ccccc2)c(=O)n(-c2ccccc2)n1C` the inhibition was -12.9%. `O=C(NCCc1ccccc1)C1CCC(Cn2c(=O)c3ccccc3n(Cc3cccnc3)c2=O)CC1` (configuration not stated) was tested, and the inhibition was -13.5%. `O=C1C=C(c2cccc(Cl)c2O)C[C@@H](c2ccc(F)cc2)C1` showed an inhibition of -5.55%. Work on `COc1ccc(C(=O)NC2CCN(C(=O)Nc3ccc(F)cc3)CC2)cc1` yielded an inhibition of -6.33%. `CCCC1CC(C)(C(=O)Cn2[nH]c(=O)ccc2=O)OC1=O` (configuration not stated) was tested, and the inhibition was -24.8%. Compound `COc1ccccc1N1CCN(C(=O)CCS(=O)(=O)c2ccc3c(c2)NC(=O)C(C)S3)CC1` (configuration not stated) has an inhibition of -17.3%. With `CCN1CCN(c2ccc([N+](=O)[O-])cc2C(=O)c2ccc(Cl)cc2)CC1` the inhibition was -6.71%. `CCCCNC(=O)C1(c2ccc(OC)cc2)CCOCC1` was tested, and the inhibition was -4.05%. Work on `COc1ccc(CCN(C)C(=O)C23CC4CC(CC(Cl)(C4)C2)C3)cc1OC` yielded an inhibition of 0.828%. For `O=C(/C=C/c1ccc(Cl)c([N+](=O)[O-])c1)c1ccc(O)cc1`, the inhibition was 42% (active). `CCCCNC1(C#N)CCN(Cc2ccccc2)CC1` gave an inhibition of -10.8%. For `Cn1cccc1C(C#N)c1ccccc1C#N` (configuration not stated), the inhibition was 56.5% (active). Compound `COc1ccc(-c2nnc(-c3ccc4ccccc4c3)o2)cc1` has an inhibition of -12.7%. In the case of `COc1ccccc1NC(=O)C(C)OC(=O)CC1CCCC1` (configuration not stated), the inhibition is reported as -15.2%. `CC(C)C(=O)Nc1oc(-c2ccccc2)cc1C#N` showed an inhibition of 7.27%. Compound `CN1C(C(=O)NCc2ccco2)CC2Cn3c(nc4ccccc43)C21` (configuration not stated) has an inhibition of -1.69%. Work on `Cc1ccc(C(c2sc3nc(C)nn3c2O)N2CCN(c3ccc(F)cc3)CC2)cc1` (configuration not stated) yielded an inhibition of -4.54%. Work on `CCC1([N+](=O)[O-])COC(c2ccc(C)cc2)OC1` (configuration not stated) yielded an inhibition of -3.75%. For `Cc1cc(C)c2c(NC(=O)C3CC3)nn(C)c2n1`, the inhibition was 3.4%. Work on `C/C=N/N(c1ccccc1)c1ccccc1` yielded an inhibition of -15.2%. With `COc1ccc(S(=O)(=O)NCC2CCCN(C(=O)c3occc3C)C2)cc1` (configuration not stated) the inhibition was -11.7%. `COc1cc(CNC2CCCCC2)c(Br)cc1OC1CCCC1` showed an inhibition of -10.3%. For `COc1ccc(N2CCN(C(=O)CN3C(=O)COc4ccccc43)CC2)cc1`, the inhibition was -3.63%. `O=C(c1ccccc1)c1ccc2nc(N3CCCCC3)c3nncn3c2c1` was tested, and the inhibition was -14.2%.
